Assay results published in PubChem BioAssay.
Activity calls are given as the source filed them.

Assays:
[1] = binders of probe aFSTL3 on microarray, primary screen, stem cell growth factor project, biochemical, small-molecule microarray, fluorescence 635/667 (AID 1064); details: higher = more signal;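 note: measures binding of the biotinylated anti-FSTL3 antibody to printed compounds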
[2] = binders from COS7 lysate, DM2A8 probe, primary screen, torsin A project, cell lysate, small-molecule microarray, fluorescence 635/667 (AID 1065); details: higher = more signal, COS7 lysate expressing mutant human TOR1A
[3] = binders of probe aFGF2 on microarray, primary screen, stem cell growth factor project, biochemical, small-molecule microarray, fluorescence 635/667 (AID 1067); details: higher = more signal;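 note: measures binding of biotinylated aFGF2 protein to printed compounds on slides; z-score merges feature fluorescence and signal-to-noise across triplicate slides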
[4] = binders of probe aFGF10 on microarray, primary screen, stem cell growth factor project, biochemical, small-molecule microarray, fluorescence 635/667 (AID 1071); details: higher = more signal;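 note: score merges 667 nm spot intensity and signal to noise from triplicate slides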
[5] = biological target: Neurogenic locus notch homolog protein 2 (Homo sapiens) (UniProt Q04721); experiment: Notch2 binders on small-molecule microarrays, primary screen, biochemical, small-molecule microarray, 635 nm fluorescence, stem cell growth factors (AID 1073); details: Notch2 binding, higher = more signal
Neurogenic locus notch homolog protein 2 (Homo sapiens), sequence (Q04721 whole entry, looked up, canonical isoform): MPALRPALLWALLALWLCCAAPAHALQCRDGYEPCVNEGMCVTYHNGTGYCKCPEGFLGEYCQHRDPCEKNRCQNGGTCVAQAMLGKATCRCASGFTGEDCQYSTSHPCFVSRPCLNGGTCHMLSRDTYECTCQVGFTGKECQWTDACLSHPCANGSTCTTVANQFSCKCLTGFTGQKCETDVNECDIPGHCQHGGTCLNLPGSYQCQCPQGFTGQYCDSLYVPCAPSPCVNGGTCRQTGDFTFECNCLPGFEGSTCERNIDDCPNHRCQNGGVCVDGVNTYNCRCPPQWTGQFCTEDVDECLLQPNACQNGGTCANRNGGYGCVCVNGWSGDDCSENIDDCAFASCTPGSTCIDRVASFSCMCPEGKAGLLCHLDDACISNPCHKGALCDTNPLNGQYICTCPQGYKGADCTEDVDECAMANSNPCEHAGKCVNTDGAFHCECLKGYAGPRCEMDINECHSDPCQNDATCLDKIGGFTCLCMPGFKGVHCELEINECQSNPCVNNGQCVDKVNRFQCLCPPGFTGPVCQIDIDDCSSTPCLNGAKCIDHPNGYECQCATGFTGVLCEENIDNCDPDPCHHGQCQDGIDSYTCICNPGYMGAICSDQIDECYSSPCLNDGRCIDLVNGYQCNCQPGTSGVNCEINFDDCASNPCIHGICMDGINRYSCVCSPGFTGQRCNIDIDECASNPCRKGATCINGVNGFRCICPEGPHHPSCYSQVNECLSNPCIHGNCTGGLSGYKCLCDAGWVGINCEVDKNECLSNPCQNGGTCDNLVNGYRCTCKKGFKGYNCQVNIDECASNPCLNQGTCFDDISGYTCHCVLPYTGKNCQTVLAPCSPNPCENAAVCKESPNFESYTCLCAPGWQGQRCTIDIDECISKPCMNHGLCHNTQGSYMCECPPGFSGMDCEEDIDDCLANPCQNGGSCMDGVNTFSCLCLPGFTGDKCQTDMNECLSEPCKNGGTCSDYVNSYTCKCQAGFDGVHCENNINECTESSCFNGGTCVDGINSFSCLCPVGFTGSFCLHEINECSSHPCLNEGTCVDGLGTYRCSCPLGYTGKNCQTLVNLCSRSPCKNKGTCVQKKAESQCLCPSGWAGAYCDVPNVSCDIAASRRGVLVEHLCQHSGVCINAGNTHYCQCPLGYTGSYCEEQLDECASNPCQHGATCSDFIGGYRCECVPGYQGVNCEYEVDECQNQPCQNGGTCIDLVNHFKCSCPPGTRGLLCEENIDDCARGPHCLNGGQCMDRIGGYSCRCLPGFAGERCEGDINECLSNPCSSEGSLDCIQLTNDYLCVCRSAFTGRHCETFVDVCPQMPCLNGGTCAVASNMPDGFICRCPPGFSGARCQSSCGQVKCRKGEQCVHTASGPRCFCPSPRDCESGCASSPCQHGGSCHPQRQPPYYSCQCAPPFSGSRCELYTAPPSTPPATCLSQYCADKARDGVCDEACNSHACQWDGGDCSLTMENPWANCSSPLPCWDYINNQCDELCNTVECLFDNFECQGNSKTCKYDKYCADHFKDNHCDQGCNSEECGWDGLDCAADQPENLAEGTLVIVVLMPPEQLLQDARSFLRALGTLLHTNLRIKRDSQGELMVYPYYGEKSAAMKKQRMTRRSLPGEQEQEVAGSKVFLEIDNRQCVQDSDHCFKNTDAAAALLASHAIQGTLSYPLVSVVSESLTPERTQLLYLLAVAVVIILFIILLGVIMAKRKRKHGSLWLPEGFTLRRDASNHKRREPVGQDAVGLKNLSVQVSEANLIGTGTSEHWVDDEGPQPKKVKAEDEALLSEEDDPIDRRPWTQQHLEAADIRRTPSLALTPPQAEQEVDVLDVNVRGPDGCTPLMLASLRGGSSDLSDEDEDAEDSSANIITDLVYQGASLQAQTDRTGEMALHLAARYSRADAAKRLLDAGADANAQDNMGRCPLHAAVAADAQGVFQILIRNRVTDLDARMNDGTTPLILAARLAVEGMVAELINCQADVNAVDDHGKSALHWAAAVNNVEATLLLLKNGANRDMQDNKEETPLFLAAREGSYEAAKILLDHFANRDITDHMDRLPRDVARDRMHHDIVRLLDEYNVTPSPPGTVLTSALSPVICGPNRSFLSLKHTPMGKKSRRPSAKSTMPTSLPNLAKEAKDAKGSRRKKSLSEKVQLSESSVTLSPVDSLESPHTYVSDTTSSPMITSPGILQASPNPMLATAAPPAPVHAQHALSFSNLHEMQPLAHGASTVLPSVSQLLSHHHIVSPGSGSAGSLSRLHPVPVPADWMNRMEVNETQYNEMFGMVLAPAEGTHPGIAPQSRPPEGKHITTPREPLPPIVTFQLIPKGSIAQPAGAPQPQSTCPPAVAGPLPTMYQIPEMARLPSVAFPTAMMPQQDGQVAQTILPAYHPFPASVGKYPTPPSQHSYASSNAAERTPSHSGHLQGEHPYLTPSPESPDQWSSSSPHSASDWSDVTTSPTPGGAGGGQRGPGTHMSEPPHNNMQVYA

[6] = biological target: Pro-neuregulin-1, membrane-bound isoform (Homo sapiens) (UniProt Q02297); experiment: NRG1 binders on small-molecule microarrays, primary screen, psychiatric disease protein project, biochemical, small-molecule microarray, fluorescence 635/667 (AID 1075); details: NRG1 binding, 635 nm fluorescence, higher = more signal;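 note: score combines 667 nm spot fluorescence with signal to noise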
Pro-neuregulin-1, membrane-bound isoform (Homo sapiens), sequence (Q02297 whole entry, looked up, the tested form may be a part, canonical isoform): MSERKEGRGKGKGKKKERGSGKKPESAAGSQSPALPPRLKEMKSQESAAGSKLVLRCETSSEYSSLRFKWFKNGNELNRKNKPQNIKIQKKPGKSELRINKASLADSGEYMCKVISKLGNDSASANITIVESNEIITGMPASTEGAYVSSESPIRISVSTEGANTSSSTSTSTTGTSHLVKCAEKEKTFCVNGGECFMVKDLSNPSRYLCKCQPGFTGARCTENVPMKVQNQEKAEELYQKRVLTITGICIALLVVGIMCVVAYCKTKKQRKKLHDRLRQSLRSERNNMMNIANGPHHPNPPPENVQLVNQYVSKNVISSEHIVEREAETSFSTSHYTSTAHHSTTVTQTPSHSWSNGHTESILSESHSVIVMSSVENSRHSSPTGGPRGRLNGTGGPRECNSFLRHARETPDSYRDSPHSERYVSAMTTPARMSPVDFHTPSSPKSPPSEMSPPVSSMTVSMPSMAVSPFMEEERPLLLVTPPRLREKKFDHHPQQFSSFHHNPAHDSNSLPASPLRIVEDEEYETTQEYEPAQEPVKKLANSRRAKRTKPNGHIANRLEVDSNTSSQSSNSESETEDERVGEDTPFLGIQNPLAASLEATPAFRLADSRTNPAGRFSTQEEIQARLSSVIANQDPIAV

[7] = tested on: Neuregulin-1 EGF-like domain; experiment: binders of neuregulin-1 EGF-like domain, primary screen, biochemical, small-molecule microarray, 635 nm fluorescence (AID 1081); details: small-molecule microarray binding, higher = more signal;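 note: binding of the protein to compounds printed on small-molecule microarray slides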
[8] = FRG1 promoter luciferase signal modulators, primary screen, FRG1 inhibition for FSHD, cell-based, C2C12 myotubes, firefly/Renilla luciferase, luminescence (AID 1084); details: higher = more signal, called active from +8 up or from −8 down
[9] = binders of probe aFST on microarray, primary screen, stem cell growth factor project, biochemical, small-molecule microarray, fluorescence 635/667 (AID 1086); details: higher = more signal;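 note: score merges 667 nm fluorescence with signal-to-noise of each printed compound spot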
[10] = binders of probe aHhip on microarray, primary screen, stem cell growth factor project, biochemical, small-molecule microarray, fluorescence 635/667 (AID 1087); details: higher = more signal;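 note: score merges spot fluorescence at 667nm with spot signal to noise ratio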
[11] = tested on: PRMT1 (protein arginine N-methyltransferase 1); experiment: PRMT1 binders on small-molecule microarrays, primary screen, biochemical, small-molecule microarray, 635 nm fluorescence (AID 1088); details: small-molecule microarray binding, higher = more signal;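 note: binding of Prmt1 protein to compounds spotted on small-molecule microarray slides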
[12] = yeast growth modulation, basal conditions, primary screen, YJM789 clinical isolate, OD600, 24 h (AID 1089);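 note: growth of clinical yeast isolate S. cerevisiae YJM 789 seeded 1000 cells per well; test concentration not given here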; details: S. cerevisiae YJM789 growth, higher = more signal, called active from +8 up or from −8 down
[13] = fission yeast growth modulation, primary screen, strain 972, OD600, 24 h, no modulator (AID 1090);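 note: basal condition with compound alone and no growth modifier present; test concentration not given here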; details: S. pombe 972 growth, higher = more signal, called active from +8 up or from −8 down
[14] = S. cerevisiae growth modulation with rapamycin, primary screen, strain BY4716, OD600, 96 h (AID 1091); details: higher = more signal, called active from +8 up or from −8 down; note: test concentration not given here
[15] = biological target: Torsin-1A-interacting protein 2 (Homo sapiens) (UniProt Q8NFQ8); experiment: LULL1 binders on small-molecule microarray, primary screen, cell lysate, human LULL1 lysate, 635/667 nm fluorescence (AID 1092); details: hLULL1 lysate binding, 635 nm fluorescence, higher = more signal;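 note: probe is lysate of COS7 cells overexpressing human LULL1; score merges per-feature 667 nm fluorescence with signal-to-noise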
Torsin-1A-interacting protein 2 (Homo sapiens), sequence (Q8NFQ8 whole entry, looked up): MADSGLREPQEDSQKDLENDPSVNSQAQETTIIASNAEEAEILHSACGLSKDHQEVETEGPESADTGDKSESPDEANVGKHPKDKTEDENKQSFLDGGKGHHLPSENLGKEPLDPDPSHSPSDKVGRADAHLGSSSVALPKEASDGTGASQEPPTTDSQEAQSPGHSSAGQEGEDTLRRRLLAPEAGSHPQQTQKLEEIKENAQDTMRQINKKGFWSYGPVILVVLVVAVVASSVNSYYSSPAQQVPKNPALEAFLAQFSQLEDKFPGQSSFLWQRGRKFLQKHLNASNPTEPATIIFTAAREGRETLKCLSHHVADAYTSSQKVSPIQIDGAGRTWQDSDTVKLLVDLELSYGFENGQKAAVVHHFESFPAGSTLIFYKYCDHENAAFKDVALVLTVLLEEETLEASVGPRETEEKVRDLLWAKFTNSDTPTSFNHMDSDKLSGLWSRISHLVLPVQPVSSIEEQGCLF

[16] = E. coli growth modulation, two-sided OD650, primary screen, E. coli filamentation project, strain DRC41, 24 h (AID 1093); details: OD650, 24 h, higher = more signal, called active from +8 up or from −8 down;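 note: MC1000 strain lacking acrAB efflux and sulA so SOS filamentation is blocked; test concentration not given here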
[17] = small-molecule microarray binders of probe aLefty2, primary screen, biochemical, biotinylated probe, 635/667 nm fluorescence (AID 1094); details: higher = more signal;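 note: score merges spot fluorescence near 667 nm with spot signal-to-noise ratio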
[18] = tested on: Noggin (protein binding on small-molecule microarray); experiment: Noggin binders on small-molecule microarray, primary screen, biochemical, 635/667 nm fluorescence (AID 1095); details: 635 nm fluorescence, higher = more signal;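 note: score merges 667 nm feature fluorescence with signal to noise over triplicate slides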
[19] = biological target: Neurogenic locus notch homolog protein 3 (Homo sapiens) (UniProt Q9UM47); experiment: NOTCH3 binders on small-molecule microarray, primary screen, biochemical, 635/667 nm fluorescence (AID 1096); details: NOTCH3 binding, 635 nm fluorescence, higher = more signal
[20] = small-molecule microarray binders of probe aEGFR, primary screen, biochemical, biotinylated probe, 635/667 nm fluorescence (AID 1097); details: higher = more signal;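 note: probe is a biotinylated anti-EGFR antibody binding compounds printed on slides; score combines fluorescence near 667 nm and signal to noise of each spot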

SMILES | composite z-score [1] | composite z-score [2] | composite z-score [3] | composite z-score [4] | composite z-score [5] | composite z-score [6] | composite z-score [7] | z-score [8] | composite z-score [9] | composite z-score [10] | composite z-score [11] | z-score [12] | z-score [13] | z-score [14] | composite z-score [15] | z-score [16] | composite z-score [17] | composite z-score [18] | composite z-score [19] | composite z-score [20]
COc1ccc(CCNC(=O)[C@@H]2c3ccccc3C(=O)N(Cc3cc(C(F)(F)F)cc(C(F)(F)F)c3)[C@H]2c2ccc(CO)cc2)cc1 | 0.0967 | -0.138 | -0.123 | -0.0803 | -0.181 | 0.568 | 0.993 | -0.188 (inactive) | -0.135 | -0.236 | 1.41 | 0.279 (inactive) | -0.381 (inactive) | 0.848 (inactive) | 2.16 | -0.0332 (inactive) | -0.237 | 1.07 | 0.365 | -0.167
CN1C(=O)C2C=CC(C(O)C#Cc3ccccc3)N(Nc3ccccc3)C2C1=O (stereo not given) | 0.247 | 0.161 | 0.111 | 1.17 | 1.7 | 1.86 | 1.3 | 2.29 (inactive) | 1.71 | -0.0024 | 1.54 | 0.415 (inactive) | -1.18 (inactive) | 1 (inactive) | 3.4 | -0.672 (inactive) | 0.166 | 0.295 | 1.03 | 0.199
COc1ccccc1CN1C(=O)c2ccccc2[C@](Cc2ccccc2I)(C(=O)NCC(F)(F)F)[C@@H]1c1ccc(CO)cc1 | 0.164 | 0.847 | -0.0454 | 1.21 | 0.981 | 1.51 | 1.36 | -0.719 (inactive) | 1.37 | 0.0373 | 1.55 | -0.23 (inactive) | -0.503 (inactive) | 0.0879 (inactive) | 3.22 | -1.13 (inactive) | 0.126 | 0.576 | 0.872 | 0.0024
COc1ccc([Si](C)(C)[C@H]2[C@H](CC(=O)N(CCO)Cc3ccccc3)O[C@@]3(C(=O)N(Cc4cccc(N5CCOC5=O)c4)c4ccccc43)[C@@H]2C)cc1 | -0.243 | 0.635 | -0.0737 | 0.171 | 0.0078 | 1.2 | 0.974 | -0.551 (inactive) | -0.0174 | 0.176 | 1.56 | -0.0337 (inactive) | -0.166 (inactive) | 3.02 (inactive) | 1.35 | 1.17 (inactive) | -0.0724 | 0.722 | 0.403 | -0.167
COCCOC(=O)N1C(=O)[C@@]2(c3cc(C#CC4=CCCCC4)ccc31)[C@H](c1ccccc1OCCO)N1[C@H](c3ccccc3)[C@H](c3ccccc3)OC(=O)[C@H]1[C@@H]2C(=O)Nc1nc2ccccc2s1 | -0.19 | -0.0036 | -0.0398 | 0.359 | 1.23 | 0.953 | 1.08 | 1.41 (inactive) | 0.513 | 0.0373 | 1.29 | 0.478 (inactive) | 0.615 (inactive) | 1.29 (inactive) | 2.66 | -0.15 (inactive) | 0.0274 | 1.05 | 1.06 | -0.0728
COC(=O)[C@@]1(Cc2ccccc2N=[N+]=[N-])N=C(c2ccc(OCCCO)cc2)O[C@H]1c1ccccc1N=[N+]=[N-] | 0.663 | 0.192 | 0.0131 | -0.0009 | 0.648 | 0.859 | 1.27 | -0.492 (inactive) | 0.214 | -0.0123 | 1.54 | -1.13 (inactive) | -3.84 (inactive) | 26.2 (active) | 2.05 | 1.51 (inactive) | 0.258 | 0.717 | 0.647 | -0.0211
COCCOC(=O)N1C(=O)[C@@]2(c3ccccc31)[C@H](C(=O)N1CCN(c3ncccn3)CC1)[C@H]1C(=O)O[C@H](c3ccccc3)[C@H](c3ccccc3)N1[C@@H]2c1ccc(O)cc1 | 0.149 | 0.0128 | -0.0136 | 0.879 | 0.186 | 1.36 | 0.335 | -0.79 (inactive) | -0.0574 | 0.0523 | 1.55 | 0.232 (inactive) | 1.07 (inactive) | 1.72 (inactive) | 2.25 | 1.48 (inactive) | -0.122 | 0.161 | 0.679 | -0.184
COC(=O)[C@@]1(Cc2ccc(F)cc2)[C@H]2c3cc(C(=O)N4CCCC4)n(CCc4ccc(O)c(O)c4)c3C[C@H]2CN1C(=O)c1ccccc1 | 1.41 | 0.109 | 0.57 | 0.146 | 1.38 | 2.3 | 1.29 | 0.332 (inactive) | 1.05 | 2.44 | -0.522 | 1.34 (inactive) | 1.16 (inactive) | 1.96 (inactive) | 3.22 | -0.469 (inactive) | 1.17 | -0.97 | -1.04 | 0.978
CC(=O)NCCCC[C@@H]1NC(=O)[C@H]2C[C@@H](C(=O)NCCCC[N+](C)(C)C)[C@@H](c3cccc(OCCO)c3)N2C1=O | -0.188 | 1.86 | -0.0319 | 1.23 | 0.165 | 0.4 | 1.14 | 0.647 (inactive) | 0.593 | 0.24 | 1.41 | -0.369 (inactive) | -1.27 (inactive) | -1.92 (inactive) | 1.97 | 1.08 (inactive) | 0.0503 | 1.81 | 1.01 | 0.162
COC1OC[C@]2(C)[C@H]3C4=C(CN2C(=O)OC(C)(C)C)[C@H](C)C(CO)C(CO)C4CC[C@@H]13 (stereo not given in full) | 1.99 | 0.473 | 0.236 | 0.557 | 1.79 | 1.82 | 1.25 | 2.38 (inactive) | 1.85 | 1 | 1.18 | 0.58 (inactive) | 1.22 (inactive) | 0.867 (inactive) | 3.44 | -0.172 (inactive) | 0.858 | -0.05 | 0.96 | 0.187
